From PubChem BioAssay AID1159580 (chemical genetic matrix, 2015)
Among all 5,500 compounds or so, about 2,000 (36%) were called active. Another 18% or so got no clear call; they are omitted. Rule as the data show it: active = normalized growth mostly below about 0.91 (no sharp cut-off); inconclusive = no clear call, values can overlap the other calls; inactive = mostly above about 0.92. The list shows a part of the results.

Test: chemical genetic growth profiling, strain panel (AID 1159580);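 also: tested at 20 µM; growth read once vehicle control cultures reached saturation at 30 °C; 1 = growth at the plate median or of vehicle wells; lower values mean less growth of the strain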
Settings: S. cerevisiae deletion strains, growth OD
[1] = locus YHR030C, strain SLT2, hits give low values
[2] = locus YHR079C, strain IRE1, hits give low values
[3] = locus YJL095W, strain BCK1, hits give low values
[4] = locus YJR066W, strain TOR1, hits give low values
[5] = locus YLR113W, strain HOG1, hits give low values
[6] = locus YNL183C, strain NPR1, hits give low values
[7] = locus YOR231W, strain MKK1, hits give low values
[8] = locus YPL256C, strain CLN2, hits give low values

Measured: normalized growth

CC(=O)NCCCS(=O)(=O)O
inactive: locus YAL021C, strain ccr4, hits give low values 0.994 | locus YAL026C, strain drs2, hits give low values 1.02 | locus YAL030W, strain snc1, hits give low values 1.01 | locus YBL061C, strain skt5, hits give low values 1.01 | locus YBR009C, strain hhf1, hits give low values 1.02 | locus YBR023C, strain chs3, hits give low values 1.02 | locus YBR171W, strain sec66, hits give low values 1.03 | locus YBR231C, strain swc5, hits give low values 1.02 | locus YBR279W, strain paf1, hits give low values 1.02 | locus YCL011C, strain gbp2, hits give low values 1.01 | locus YCL016C, strain dcc1, hits give low values 1.02 | locus YCL061C, strain MRC1, hits give low values 1.02 | locus YCL069W, strain vba3, hits give low values 1.01 | locus YCR088W, strain abp1, hits give low values 1.01 | locus YDL005C, strain med2, hits give low values 1.01 | locus YDL040C, strain nat1, hits give low values 1.02 | locus YDR001C, strain nth1, hits give low values 1.01 | locus YDR069C, strain doa4, hits give low values 1.01 | locus YDR137W, strain rgp1, hits give low values 1.03 | locus YDR159W, strain sac3, hits give low values 1.01 | locus YDR195W, strain ref2 1.02 | locus YDR297W, strain sur2, hits give low values 1.01 | locus YDR334W, strain swr1, hits give low values 1.01 | locus YDR335W, strain msn5, hits give low values 1.01 | locus YDR392W, strain spt3, hits give low values 0.984 | locus YEL003W, strain gim4, hits give low values 1.01 | locus YEL037C, strain rad23, hits give low values 1.01 | locus YEL061C, strain CIN8 (second series), hits give low values 1 | locus YER015W, strain faa2, hits give low values 1.01 | locus YER016W, strain bim1, hits give low values 1.02 | locus YER111C, strain swi4, hits give low values 1.02 | locus YER155C, strain BEM2 (second series), hits give low values 1.04 | locus YFR010W, strain ubp6, hits give low values 1.01 | locus YGL167C, strain pmr1, hits give low values 1.01 | locus YGL173C, strain kem1, hits give low values 1.02 | locus YGL227W, strain vid30, hits give low values 1.02 | locus YGL240W, strain doc1, hits give low values 1.02 | locus YGL253W, strain hxk2, hits give low values 1.01 | locus YHR013C, strain ard1, hits give low values 1.05 | locus YHR027C, strain rpn1, hits give low values 1.01 | [1] 1.03 | [2] 1.04 | locus YHR142W, strain chs7, hits give low values 1.01 | locus YJL092W, strain hpr5, hits give low values 1.01 | locus YJL095W, strain BCK1 (second series), hits give low values 1.01 | [3] 1.01 | locus YJL115W, strain asf1, hits give low values 1.01 | locus YJL129C, strain trk1, hits give low values 1.01 | locus YJL154C, strain vps35, hits give low values 1.01 | locus YJL164C, strain tpk1, hits give low values 1 | locus YJL166W, strain qcr8, hits give low values 1.02 | locus YJL187C, strain SWE1, hits give low values 1.01 | [4] 0.989 | locus YKL160W, strain elf1, hits give low values 1.02 | locus YKR026C, strain gcn3, hits give low values 0.993 | locus YKR091W, strain srl3, hits give low values 1.02 | locus YLL001W, strain dnm1, hits give low values 1.02 | locus YLL026W, hits give low values 1.02 | locus YLL041C, strain sdh2, hits give low values 1.01 | locus YLR027C, strain aat2, hits give low values 1.02 | [5] 0.97 | locus YLR221C, strain rsa3, hits give low values 1.01 | locus YLR258W, strain gsy2, hits give low values 1.01 | locus YLR262C, strain YPT6 (second series), hits give low values 1.02 | locus YLR320W, strain mms22, hits give low values 1.01 | locus YLR342W, strain FKS1, hits give low values 1.01 | locus YLR357W, strain rsc2, hits give low values 1.06 | locus YLR370C, strain arc18, hits give low values 1.01 | locus YLR384C, strain iki3, hits give low values 1.02 | locus YML120C, strain ndi1, hits give low values 1.01 | locus YMR058W, strain fet3, hits give low values 1.02 | locus YMR125W, strain sto1, hits give low values 1.03 | locus YMR129W, hits give low values 1 | locus YMR205C, strain PFK2, hits give low values 1.03 | locus YMR231W, strain pep5, hits give low values 1.01 | locus YNL071W, strain lat1, hits give low values 1.02 | [6] 1 | locus YNL209W, strain ssb2, hits give low values 1.01 | locus YNL248C, strain rpa49, hits give low values 1.01 | locus YNL322C, strain KRE1 (second series), hits give low values 1.01 | locus YNR049C, strain mso1, hits give low values 1.02 | locus YOR001W, strain rrp6, hits give low values 1.01 | locus YOR070C, strain gyp1, hits give low values 1.01 | locus YOR080W, strain dia2, hits give low values 1.01 | locus YOR083W, strain WHI5, hits give low values 0.998 | locus YOR106W, strain vam3, hits give low values 1.01 | [7] 1.02 | locus YOR265W, strain rbl2, hits give low values 1.01 | locus YOR270C, strain vph1, hits give low values 1.04 | locus YOR290C, strain snf2, hits give low values 1.01 | locus YPL051W, strain arl3, hits give low values 1.01 | locus YPL078C, strain atp4, hits give low values 1.02 | locus YPL106C, strain sse1, hits give low values 1.02 | locus YPL240C, strain hsp82, hits give low values 1.01 | [8] 1.02

CC(C)(CO)C(O)C(=O)NCCC(=O)NCCSSCCNC(=O)CCNC(=O)C(O)C(C)(C)CO (stereo not drawn)
inactive: [1] 0.954 | [2] 0.973 | [3] 0.968 | [4] 0.897 | [5] 0.951 | [6] 0.89 | [7] 0.955 | [8] 0.951
